In PubChem BioAssay AID743380 (National Center for Advancing Translational Sciences (NCATS), 2014):
The source made the active and inactive calls. Calls follow the shape of the full dose curve.

What follows are molecules tested against Phosphatidylinositol 4-phosphate 5-kinase type-1 alpha (Homo sapiens) (UniProt Q99755) (assay: qHTS for Inhibitors of PI5P4K: PI4P5K-alpha 32P-ATP TLC Secondary Assay for Probe SAR). Conditions: recombinant PI4P5K-alpha, 32P-ATP TLC phosphorimager.
Chain of Phosphatidylinositol 4-phosphate 5-kinase type-1 alpha (Homo sapiens) (Q99755 whole entry, looked up, canonical isoform): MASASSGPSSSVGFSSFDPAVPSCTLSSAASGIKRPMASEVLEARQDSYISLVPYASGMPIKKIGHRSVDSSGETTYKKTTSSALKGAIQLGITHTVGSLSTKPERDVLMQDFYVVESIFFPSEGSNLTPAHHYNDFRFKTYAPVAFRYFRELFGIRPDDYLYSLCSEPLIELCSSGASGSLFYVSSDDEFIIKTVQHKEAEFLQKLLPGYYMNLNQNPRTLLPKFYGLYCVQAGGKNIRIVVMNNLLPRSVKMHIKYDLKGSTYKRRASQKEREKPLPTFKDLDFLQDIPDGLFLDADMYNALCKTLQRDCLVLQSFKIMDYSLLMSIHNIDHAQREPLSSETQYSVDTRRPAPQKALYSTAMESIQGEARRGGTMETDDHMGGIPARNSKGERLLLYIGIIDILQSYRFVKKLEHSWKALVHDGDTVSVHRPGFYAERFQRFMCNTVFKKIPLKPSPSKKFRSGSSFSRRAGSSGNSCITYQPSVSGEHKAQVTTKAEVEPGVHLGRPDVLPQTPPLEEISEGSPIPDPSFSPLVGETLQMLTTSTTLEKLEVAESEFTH
Excerpt: In addition to finding PI5P, we discovered the type II phosphatidylinositol 5-phosphate 4-kinase (PI5P4K) family (alpha, beta, gamma isoforms) that catalyze the conversion of PI5P to PI(4,5)P2. Alternatively, PI(4,5)P2 can also be synthesized through phosphatidylinositol-4-phosphate (PI4P) by the type I phosphatidylinositol 4-phosphate 5-kinases (PI4P5K). These PI5P4K enzymes therefore represent one way by which cells can regulate endogenous PI5P levels and play important roles in insulin signaling and in stress responses. […] A qHTS PI5P4K-alpha ADP-Glo assay was developed to identify specific modulators of human PI5P4K, phosphatidylinositol-5-phosphate 4-kinase (Type II PIPK). To confirm that the active compounds and their analogs were true and selective inhibitors, a secondary Thin-layer Chromatography (TLC) assays against recombinant PI5P4K-alpha, PI4P5K-alpha or PI5P4K-beta that utilize a radioactively labeled ATP were developed. The data herein is the result of the PI4P5K-alpha TLC assay. […]
The kinase reaction was carried out in a total of 50 microL of kinase buffer (50 mM HEPES pH 7.4 and 10 mM MgCl2) containing 20 microM of the lipids that were suspended by sonication. […] The radiolabeled product, PI(4,5)P2, was quantified with a phosphorimager (Molecular Dynamics, STORM840, GE Healthcare, Waukesha, WI, USA).
For `O=C1Nc2ccc(C(=O)c3ccco3)cc2/C1=C/c1cc(Cl)c(O)c(Cl)c1`, the Potency was 0.498 µM (active).
